Shown are actives, neighbours in structure and some others; about 3.2% of the full set was active somewhere.
IL-2 act – qHTS of IL-2 Activators; hit rate 0.065% among 360,000; AID 652025, 2013; activation, % (series mostly up to about 46 µM); IL-2 activation reporter assay, cell-based qHTS; stimulated with anti-CD3/CD4/CD28 beads; in transgenic mouse T cells; in the data active = activation above about 50%; inconclusive = mostly about 30% to 49%; also: 0% is about no effect
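Readout: EGFP and DsRed signals by fluorescent plate cytometry. Unstimulated transgenic mouse T cells received compound 60 min before antibody-bead stimulation, then incubated 18 h at 37 degrees C.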
p53 reactivation – qHTS assay for re-activators of p53 using a Luc reporter. hit rate 0.063% among 320,000. Potency, µM (titrated, usually from 92.2 µM), for the others: top-dose activity change, positive = activation, hits mostly activators. H1299 p53-A138V BP100-luciferase reporter, luminescence, 24 h; also: potency is read from the fitted curve at half-maximal effect; % of control where 0% means no effect; nearly all actives have a fitted effect of over 45% in size
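p53-null H1299 cells stably carrying temperature-sensitive p53-A138V and a BP100-luciferase reporter were pinned with compounds (4-point, 1:5 series) and held 24 hrs at 37 deg C. Luminescence was read 10 min after detection reagent.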
Nrf2 inh – Nrf2 qHTS screen for inhibitors; A549 ARE-Fluc reporter, luciferase luminescence, 18-24 h; Potency, µM (titrated, usually from 46 µM), for the others: top-dose activity change, negative = inhibition, actives largely listed as inhibitors; hit rate 2.1% among 360,000; AID 504444, 2011; also: potency is read from the fitted curve at half-maximal effect; % is scaled to controls: 0 for no effect and ±100 for the full control effect; nearly all actives have a fitted effect of over 60% in size
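Concentration-response testing used A549 ARE_Fluc cells at 5000 cells/well. Following an 18-24 h compound incubation, viability was read by fluorescence (Ex 405/Em 525) and luciferase output by luminescence.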
BRCA1 expr act – qHTS Assay to Identify Small Molecule Activators of BRCA1 Expression. MCF7-BRCA1-FFLuc reporter, luminescence, 48 h; response scale: scaled: vehicle 0%, 10 µM genistein 100%. Potency, µM (top dose mostly 46.1 µM), for the others: at the highest dose activation, actives largely listed as activators. hit rate 1.1% among 380,000. AID 624202, 2012; also: potency is read from the fitted curve at half-maximal effect; nearly all actives have a fitted effect of over 80% in size
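MCF7 cells carrying a BRCA1-firefly luciferase reporter (2000 cells/well, phenol-red free MEM) were attached for 2 h at 37 °C, then given compounds for 48 h. Luminescence was read 15 min after luciferase reagent; activity normalized to genistein (10 microM) and DMSO.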
A549 viability – Nrf2 qHTS screen for inhibitors: counterscreen for cytotoxicity | A549 ARE-Fluc cells, CellTiter-Fluor viability, 18-24 h | Potency, µM (highest dose often 46 µM), for the others: at the top dose activity change, negative = cytotoxicity, hits mostly inhibitors | AID 504648, 2011 | hit rate 0.16% among 390,000; also: potency is read from the fitted curve at half-maximal effect; % is scaled to controls: 0 for no effect and ±100 for the full control effect
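A549 ARE-Fluc cells in 5% FBS OPTI-MEM, 5000 cells/well, rested 2 h then exposed to compounds in concentration-response for 18-24 h at 37 °C. Viability by CellTiter-Fluor fluorescence (Ex 405/Em 525) after 30 min; luciferase luminescence (BugLite, 15 min, RT) read afterwards.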
Nrf2 ARE act – qHTS of Nrf2 Activators; AREc32 ARE-luciferase reporter (MCF7-derived line), luminescence, 24 h; hit rate 0.31% among 410,000; AID 624171, 2012; Potency, µM (highest dose often 46.1 µM), inactives show at the highest dose activation, hits mostly activators; also: potency is read from the fitted curve at half-maximal effect; % of control where 0% means no effect; nearly all actives have a fitted effect of over 65% in size
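Reporter line AREc32 (ARE-Fluc), seeded overnight in OPTI-MEM with 5% FBS; compound pin-transferred, 24 hr at 37 deg C, 5% CO2; luminescent read-out.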
Active calls of the source: *; ? = inconclusive; . = no result given; [ ] = another dose, or the depositor's remark. Unless noted, calls follow the shape of the dose curve; as a rule, active = well fitted curve in the direction sought with a large enough effect; inconclusive = small, poorly fitted or top-dose-only effect, or another doubt; inactive = no such curve, though single readings can be large; an effect the other way counts as inactive or inconclusive.

SMILES	IL-2 act	p53 reactivation	Nrf2 inh	BRCA1 expr act	A549 viability	Nrf2 ARE act
CC(/C=N/NC(=O)c1cccnc1)=C\c1ccco1	0.1	?	12.0%	101.6%	7.2%	?
CCc1ccccc1NC(=O)c1cc(S(=O)(=O)N2CCc3ccccc32)ccc1F	.	.	.	.	10.5%	5.9%
COc1ccc(-c2cc3nc(C)c(CCC(=O)N4CCN(c5cccc(Cl)c5)CC4)c(C)n3n2)c(OC)c1	.	.	?	5.3%	-8.1%	-0.1%
CCN(CC)c1nc(C#N)nc(N2CCOCC2)n1	.	.	23.1µM*	-51.7%	-3.5%	.
Cc1ccc(S(=O)(=O)N2CCN(c3nc(-c4cccs4)nc(C)c3C)CC2)cc1	.	.	5.6%	-0.1%	7.0%	.
CCOc1ccccc1N(CC)C(=O)c1cc2c(=O)n(CC)c3ccccc3c2s1	.	.	-25.6%	-78.2%	2.9%	-2.3%
CC(=O)c1cccc(NC(=O)CSc2ccc(-c3sc(C)nc3C)nn2)c1	-0.4	-8.8%	-15.3%	-14.7%	2.0%	6.6%
COc1ccc(C(=O)NC2CCCc3c2cnn3-c2ccc(C)c(C)c2)c(OC)c1OC (configuration not stated)	-4.5	-4.5%	13µM*	-25.0%	-10.5%	0.2%
CCN(CC)S(=O)(=O)c1ccc(Cl)c(NC(=S)NC(=O)C2CCCC2)c1	0.6	-5.4%	8.2µM*	-60.8%	-19.1%	0.4%
CNC(=O)c1cc2n(n1)CCCN(Cc1ccc(F)cc1)C2=O	.	.	.	.	7.3%	0.6%
Cc1cc(C)n(-c2nnc3c4ccccc4n(C)c3n2)n1	4.4	7.9%	?	1.41µM*	5.3%	4.2%
Fc1cccc(Cn2ccc(-c3ccc4c(c3)OCO4)n2)c1	0.1	?	20.5%	10µM*	1.6%	2.3%
Cc1ccc(S(=O)(=O)Nc2cc3c(cc2NCc2ccccc2)n(C)c(=O)n3C)cc1	.	.	?	.	-15.7%	?
CC(C)Cc1ccc(C(C)C(=O)Nc2cccnc2)cc1 (configuration not stated)	-1.5	.	6.51µM*	-0.9%	-9.6%	0.5%
COc1ccc(C(=O)NCc2nnc(SCC(=O)Nc3ccc(C)cc3)n2-c2ccccc2)cc1	.	.	?	.	1.4%	-0.3%
COc1ccc(NC(=O)c2ccc(CN3CCc4ccccc4C3)cc2)cc1OC	0.2	-27.0%	20.6µM*	-0.2%	0.0%	2.4%
O=C(Nc1cccc(S(=O)(=O)N2CCCCC2)c1)c1ccccc1NS(=O)(=O)c1ccc(F)cc1	-0.8	2.1%	?	-86.7%	-10.7%	0.0%
Cc1ccc(-c2nc3nc(C)cc(N4CCN(c5cccc(C)c5)C(C)C4)n3n2)cc1 (configuration not stated)	.	.	3.9%	24.7%	0.3%	-0.3%
O=C(Nc1ccccc1)c1cc2ccccc2c(=O)s1	-5.3	?	-7.8%	27.4%	-5.4%	10µM*
O=C(Cc1cccs1)NCc1cccc(CNC(=O)Cc2cccs2)c1	1.1	0.4%	?	12.8%	-0.2%	0.3%
Cc1cc(S(=O)(=O)Nc2ccc3oc4c(c3c2)CCCC4)ccc1Cl	.	.	?	.	11.4%	-2.4%
Cc1ccccc1NC(=O)CSc1nc2ccc(NC(=O)c3ccccc3)cc2s1	.	.	-4.6%	3.8%	-14.9%	5.6%
COC(=O)C1=C(C(=O)OC)[C@]2([C@H]3CCCCN[C@@H](Cc4ccccc4)C(=O)N3Cc3ccccc3)C=C[C@H]1O2	-0.5	-2.0%	23.1µM*	-31.9%	-5.0%	0.1%
CC1=C(c2ccc(C(C)C)cc2)S(=O)(=O)N=C1N1CCN(c2ccccc2F)CC1	.	.	-29.4%	.	12.4%	-0.7%
CCOc1cccc(-c2nc3ccccc3c(=O)o2)c1	.	.	22.8%	.	5.4%	4.4%

From PubChem BioAssay
